# In all, about 300,000 compounds went through this assay and about 5,200 (1.7%) were called active. Only a selection was taken, and actives are over-represented in it overall. A number with no mark means an inactive call.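 Rule for the calls: active = mean replicate activation of at least 50% with a set share of replicates each reaching 50%; inconclusive = only one of those two conditions met; inactive = mean below 50% and too few replicates reaching it.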
# Test: HSF-1 response element luciferase induction – NIH3T3-HGL cells, MG132 stress, luminescence, single point, primary screen (AID 504408);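 note: 0% = median of the neutral control wells and 100% = twice that signal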
# Conditions: NIH3T3-HGL HSF-1 luciferase reporter, MG132, 8 h; at 9 µM; hits give high values; 100% = twice DMSO control signal
row,Compound,activation
1,CNC(=O)CSc1nnc(CCc2ccccc2)n1-c1ccccc1,-1.82%
2,COc1ccc(Cl)cc1C=CC=Nc1ccc(S(N)(=O)=O)cc1,-18.4%
3,CCOC(=O)C(C)n1cnc2sc(C)c(C)c2c1=O (stereo not drawn),6.07%
4,C/C(=N\Nc1ncc(Cl)cc1Cl)c1cccs1,-33.8%
5,Cc1onc(NC(=O)c2ccc([N+](=O)[O-])o2)c1Br,52.4% (active)
6,NC(=O)COC(=O)/C=C/c1ccc2ccccc2n1,-46.9%
7,COc1ccc(-c2nnc3ccc(SCc4ccccc4)nn23)cc1,16%
8,CCCCn1c(N)c(N(CCOC)C(=O)c2cccc(S(=O)(=O)N(C)c3ccccc3)c2)c(=O)[nH]c1=O,0.234%
9,O=C(O)C1C2C=CC(C2)C1C(=O)NCc1ccccc1 (stereo not drawn),-13%
10,CN(N)c1nc(N2CCCC2)nc(N2CCCC2)n1,-5.13%
11,O=C(Nc1ccc(F)c([N+](=O)[O-])c1)C1CCCO1 (stereo not drawn),9.04%
12,S=C(Nc1cccc(Cl)c1)Nc1ccc2cn[nH]c2c1,20.2%
13,Cc1ccc(-n2c(C)cc(/C=N/Nc3ccc([N+](=O)[O-])cn3)c2C)c(C)c1,57.8% (active)
14,COc1ccc(C(=O)NC(C)CCc2ccccc2)c(OC)c1 (stereo not drawn),15.4%
15,Cc1ccc(C)c(NC(=O)COC(=O)Cn2c(C)csc2=O)c1,-8.55%
16,Cc1ccc(S(=O)(=O)N(Cc2cccc([N+](=O)[O-])c2)C(=O)N2CCN(C)CC2)cc1,17.1%
17,CCN(CC(=O)Nc1c(F)cccc1F)C(=O)c1ccc(S(=O)(=O)N2CCCCC2)cc1,-12.7%
18,Cc1ccc2nc(N3CCN(C(=O)c4ccco4)CC3)sc2c1,12.9%
19,Cc1noc(NS(=O)(=O)c2ccc(N/C=C/C(=O)c3ccccc3)cc2)c1C,-20.4%
20,COc1ccc(CNC(=O)C2CCCC2)cc1,-6.99%
21,COc1ccc(Cl)cc1NC(=O)CN(C)C(=O)c1cc2ccccc2cc1OC,21%
22,O=C(NCCCN1CCCC1=O)c1cccc(S(=O)(=O)NCc2ccccc2)c1,18.7%
23,O=C(Nc1ccc(Cl)cn1)Nc1cccs1,69.7% (active)
24,O=C(NCCc1c[nH]c2ccccc12)c1cccc(Br)c1,7.52%

row,Compound,activation
1,CCOc1ccccc1OCC(=O)Nc1ccccc1C(=O)NC1CC1,-12.2%
2,O=C1[C@H]2[C@@H](c3ccc(F)cc3)N3C(=O)N(c4ccc(C(F)(F)F)cc4)C(=O)[C@@]3(Cc3ccccc3)[C@H]2C(=O)N1C1CCCCC1,-4.57%
3,CCCC(=O)Nc1nc2ccc(NC(=O)c3c(F)c(F)c(OC)c(F)c3F)cc2s1,-10.9%
4,COc1ccc2nc(SCc3ccccc3)nc(C)c2c1,68.9% (active)
5,O=C(NCCS(=O)(=O)N1CCN(c2ccccc2)CC1)c1ccco1,4.49%
6,CCCCCN(C(=O)CCC(=O)OCCOc1ccc(OC)cc1)c1c(N)n(CCCC)c(=O)[nH]c1=O,2.74%
7,Cc1ccc(-c2c3c(=O)n(C)c(=O)n(C)c3cn2-n2cnnc2)cc1,89.3% (active)
8,CCOC(=O)c1sc(C)c2c1NC(C)(c1cccc3ccccc13)NC2=O (stereo not drawn),97.8% (active)
9,COc1cccc2sc(Nc3nc(C)c(C(C)=O)s3)nc12,-3.69%
10,COc1ccccc1CCNC(=O)C(=O)NCCC1CCCCN1S(=O)(=O)c1cccs1 (stereo not drawn),18%
11,O=C(Nc1cccnc1Cl)c1cc(-c2ccccc2O)on1,11.3%
12,O=C(NNC(=O)c1ccco1)Nc1ccccc1,12.4%
13,C1=C(CCNc2ncnc3c2cnn3-c2ccccc2)CCCC1,61.4% (active)
14,CCC1CCC/C1=N\NC(=O)c1ccc(Cl)cc1 (stereo not drawn),9.99%
15,CSc1ncc(Sc2ccccc2)c(C(=O)O)n1,21.8%
16,CCOC(=O)C1C(=O)C=C(c2ccc(OC)cc2)CC1c1ccco1 (stereo not drawn),285% (active)
17,O=C(CCN1C(=O)c2ccccc2C1=O)Nc1cccc(F)c1,-4.05%
18,COc1cc(OC)nc(S(C)(=O)=O)n1,-10.3%
19,c1ccc(-n2ncc3c(N4CCCC4)ncnc32)cc1,41.2%
20,COc1ccc(/C=C/C(=O)NC(=S)NN2CCCCC2c2cccnc2)cc1 (stereo not drawn),13.9%
21,O=C(CSc1nc2[nH]ncc2c(=O)[nH]1)Nc1ccc(F)cc1,-14.4%
22,O=C(NCCc1c[nH]c2ccccc12)c1cc2ccccc2oc1=O,62.1% (active)
23,CCOC(=O)C/C(C)=N\Nc1ccc([N+](=O)[O-])cc1[N+](=O)[O-],1.63%
24,CC1=NOC(=O)/C1=C\c1ccccc1,54.7% (active)

row,Compound,activation
1,CCCCn1c(N)c(N(CC)C(=O)c2ccc(N(C)S(=O)(=O)c3ccc(C)cc3)cc2)c(=O)[nH]c1=O,-9.17%
2,Cc1cc(C)c2c3c(sc2n1)C(c1ccccc1)C(C#N)=C(N)O3 (stereo not drawn),-10.5%
3,COc1ccccc1C(=O)NCCC(=O)NC(C)CCc1ccccc1 (stereo not drawn),0.822%
4,CCCc1cc(-c2nc(-c3ccc(C)cc3)cs2)ccn1,7.82%
5,O=C1CCCCC1Sc1ccc(Cl)cc1[N+](=O)[O-] (stereo not drawn),8.24%
6,C=CCOc1ccc(/C=C2/C(=O)ON=C2C)cc1OCC,-6.38%
7,Cc1noc(C)c1CSCC(=O)Nc1ccc(Br)cc1Cl,1.94%
8,COc1ccc(C(=O)n2nc(-c3ccc(C)cc3)nc2N)cc1OC,-1.25%
9,COc1ccc(C2NC(=O)c3ccccc3N2)cc1 (stereo not drawn),73.7% (active)
10,Cn1nc(C(F)(F)F)cc1-c1ccc(/C=C(\C#N)C(=O)c2cccc(C(F)(F)F)c2)s1,65.6% (active)
11,c1ccc(CN=C2Nc3ccccc3CS2)nc1,58% (active)
12,CCc1ccc(C2C(C#N)=C(N)Oc3n[nH]c(CC(=O)OC)c32)cc1 (stereo not drawn),3.08%
13,CCN1C(=O)[C@H]2[C@@H](c3ccc(SC4CCCCC4)c(OC)c3)N[C@@](Cc3ccccc3)(C(=O)OC)[C@H]2C1=O,-7.66%
14,COc1ccc(NS(=O)(=O)c2ccc(NC(=S)NC(=O)/C=C/c3ccc(C)cc3)cc2)nn1,-3.51%
15,c1cnc(N2CCN(c3ccc4ccccc4n3)CC2)nc1,53.3% (active)
16,COc1cccc(C(=O)Nc2ccc(N3CCN(C(=O)c4ccco4)CC3)cc2)c1,-17.6%
17,CC(=O)Nc1cccc(C(=O)OCC(=O)Nc2nnc(-c3ccccc3)o2)c1,-13.5%
18,COc1cc(C(=O)OCc2ccc([N+](=O)[O-])cc2)cc(OC)c1OC,12.4%
19,N#C/C(=C/c1cccc([N+](=O)[O-])c1)c1nnc2n1CCCCC2,-2.78%
20,Cc1csc(NC(=O)c2ccc(C)s2)n1,-3.76%
21,CC(Oc1ccc(F)cc1)C(=O)Nc1ccccc1C(=O)NC1CC1 (stereo not drawn),6.2%
22,CCOc1cc(C(=O)Nc2ccc(S(=O)(=O)Nc3cnc4ccccc4n3)cc2)cc(OCC)c1OCC,9.73%
23,CCC(C)NC(=O)C1c2ccccc2C(=O)N1Cc1ccccc1 (stereo not drawn),16.4%
24,Cc1ccc2nc(SCC(=O)N3CCN(c4ccccc4)CC3)nc(=O)n2c1,-13.7%

row,Compound,activation
1,Cc1ccc(CNS(=O)(=O)CCNC(=O)c2ccccc2)cc1,-0.388%
2,CCCCn1c(N)c(N(CC(C)C)C(=O)c2ccc(Br)o2)c(=O)[nH]c1=O,-5.41%
3,COc1ccc(-n2c(SCC(=O)NCc3ccco3)nnc2-c2c[nH]c3ccccc23)cc1,7.75%
4,CCn1c(COc2ccccc2)nnc1SCC(=O)NCc1ccco1,-12.7%
5,O=C(CC1SC(N2CCCC2)=NC1=O)Nc1ccc(C(=O)NCCc2ccc(F)cc2)cc1 (stereo not drawn),-12%
6,N#CC1(NC(=O)COC(=O)CSc2ccc(F)cc2)CCCCC1,0.517%
7,Cc1cccc(C(=O)NCc2nnc(SC(C)C(=O)Nc3nnc(C)s3)n2C)c1 (stereo not drawn),-1.45%
8,CCOC(=O)CC1C(=O)NCCN1c1nc2c(C)cccn2c(=O)c1/C=C1\SC(=S)N(C(C)CC)C1=O (stereo not drawn),-29%
9,Oc1ccccc1C1=NN(c2ccccc2)C(c2ccccc2)C1 (stereo not drawn),0.471%
10,COc1ccc(CNS(=O)(=O)c2cc3c4c(c2)CCN4C(=O)CC3)cc1,30.7%
11,COc1ccccc1/C=N/Nc1nc(C)c(C(C)=O)s1,55.9% (active)
12,COc1ccc(C(C#N)(CC(=O)O)c2cnccn2)cc1OC (stereo not drawn),-7.73%
13,COc1ccccc1NS(=O)(=O)c1ccc(C)c(C(=O)NCC(c2ccco2)N(C)C)c1 (stereo not drawn),-1.37%
14,Nc1cc(N)nc(SCc2cccc(F)c2)n1,76.5% (active)
15,Cc1cccc(-c2noc(-c3ccc(F)cc3)n2)c1,55% (active)
16,CCOc1ccc(NS(=O)(=O)c2ccc(C(=O)NC3CCN(Cc4ccccc4)CC3)cc2)cc1,-18.5%
17,O=C(OCC1OC(Oc2ccc(O)cc2)C(O)C(O)C1O)c1ccccc1 (stereo not drawn),-4.63%
18,O=C(Nc1ccc(Cl)cn1)c1ccc2c(c1)OCCO2,9.46%
19,Cc1nc(-c2ccc(Cl)cc2)sc1C(=O)NN,-2.26%
20,Clc1ccc(-c2ncc3ccccn23)c(Cl)c1,69.3% (active)
21,O=C(/C=C\NCC(=O)c1ccccc1)c1ccccc1,16.4%
